{"source": "PubChem BioAssay (EPA / NIEHS)", "note": "Calls of active or inactive are those of the source. The calls were made as follows: active = hit-call score of the fitted dose curve at least 0.9, where 1 is the maximum; inactive = score below 0.9.", "data": [{"test": "BSK_SAg_PBMCCytotoxicity: PBMC Cytotoxicity Assessment in the BioMAP Diversity Plus: SAg Assay (AID 2283093);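 also: fitted both ways against DMSO so a hit may be loss or gain of signal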;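 as to AC50: PBMC superantigen activated with SEB plus TSST-1 one hour after compound addition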", "settings": "primary human HUVEC with PBMC", "outline": "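PBMC viability by Alamar Blue reduction, fluorescence read at 546/580 nm after 6 h dye exposure. Cells were dosed 1 h before SEB plus TSST-1 activation (20 ng/mL final each), then held 90 h; endothelial/PBMC human co-culture.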", "values": [{"smiles": "CC(C)CCCCCCCOC(=O)CCCCC(=O)OCCCCCCCC(C)C", "outcome": "inactive"}, {"smiles": "O=C(O)c1cccc(N(Cc2cccnc2)c2ccc(OC(F)F)c(OC(F)F)c2)c1", "outcome": "inactive"}, {"smiles": "O=C(NS(=O)(=O)/C=C/c1ccccc1)c1ccc(F)cc1Cl", "outcome": "inactive"}, {"smiles": "CC(C)CC(C)(O)C#CC(C)(O)CC(C)C", "note": "(stereo not drawn)", "outcome": "inactive"}, {"smiles": "NC(=O)NO", "outcome": "inactive"}, {"smiles": "CNCc1ccc(NC(=O)c2c[nH]c3c2C(=O)CCC3)cc1", "outcome": "inactive"}, {"smiles": "CC[C@H](C)C(=O)O[C@H]1C[C@@H](C)C=C2C=C[C@H](C)[C@H](CC[C@@H]3C[C@@H](O)CC(=O)O3)[C@H]21", "AC50": "21.7 µM (active)"}, {"smiles": "CC(C)c1cccc(C(C)C)c1N1C(=O)c2ccc(O)cc2C1=O", "outcome": "inactive"}, {"smiles": "COc1ccc2sc(C(=O)Nc3nnn[nH]3)c(OC(C)C)c2c1", "AC50": "10 µM (active)"}, {"smiles": "CCN(C(=O)c1cc(C)cc(OC[C@H](C)Nc2ccncc2)c1)C(C)C", "outcome": "inactive"}, {"smiles": "CCCCC(CC)COC(=O)c1ccc(C(=O)OCC(CC)CCCC)cc1", "note": "(stereo not drawn)", "outcome": "inactive"}, {"smiles": "O=c1[nH]c2ccc(S(=O)CCN3CCC(Cc4ccc(F)cc4)CC3)cc2o1", "note": "(stereo not drawn)", "outcome": "inactive"}, {"smiles": "O=C(O)CC(O)C(=O)O", "note": "(stereo not drawn)", "outcome": "inactive"}, {"smiles": "CCCCCCc1ccc(O)cc1O", "AC50": "33.1 µM (active)"}, {"smiles": "COc1ccc(/C=C/S(=O)(=O)NC(=O)c2ccc(C)cc2Cl)cc1", "outcome": "inactive"}, {"smiles": "CCOc1cccc(-n2cc(C(=O)N3CCN(c4cc(C(=O)O)c5ccccc5c4)CC3)nc2-c2ccc(C)cc2)c1", "AC50": "26.9 µM (active)"}, {"smiles": "Nc1ccc(Nc2ccccc2)cc1", "AC50": "5.36 µM (active)"}, {"smiles": "O=C(O)c1cc(N=Nc2ccc(S(=O)(=O)Nc3ccccn3)cc2)ccc1O", "outcome": "inactive"}]}]}
